# PI5P4K alpha inh: qHTS for Inhibitors of phosphatidylinositol 5-phosphate 4-kinase (PI5P4K) | Phosphatidylinositol 5-phosphate 4-kinase type-2 alpha (Homo sapiens), P48426 | PI5P4Kalpha enzyme, ADP-Glo luminescence, 60 min; stronger effect = lower value | max response, % | actives 1.2% (n = 330,000); active means max response of -50% or lower; inconclusive means between -30% and -50%; inactive means -30% or higher; further: value at the top dose of about 77 µM; on the % scale 0 is the no-effect control and ±100 the full control effect
#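 Reactions run in 0.038 M HEPES pH 7.4, 0.28 mM EGTA, 0.1% CHAPS and 5% DMSO, with PI5P4Kalpha, substrate, compound and 5 microM ATP final, one hour at room temperature. Readout is ADP-Glo luminescence.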
# HP1b binding inh: HTS for Inhibitors of HP1-beta Chromodomain Interactions with Methylated Histone Tails; Chromobox protein homolog 1 (Homo sapiens), P83916; AlphaScreen HP1-beta / biotin-H3K9me3 peptide binding; Potency, µM (doses to about 114 µM), for inactives: top-dose activity change, negative = inhibition, most hits filed as inhibitors; actives 0.56% (n = 390,000); further: potency means the concentration at half of the fitted maximal effect; nearly all actives have a fitted effect of over 70% in size
#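 Compound inhibition of the preformed complex between 50 nM HP1-beta and 50 nM biotinylated H3K9me3 peptide was read by AlphaScreen. Buffer was PBS pH 7.4 with 0.01% Tween-20. Incubations ran 30 min at room temperature, with 10 ug/mL donor/acceptor beads.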
# JMJD2A Tudor inh: qHTS Assay for Inhibitors of JMJD2A-Tudor Domain | AlphaScreen JMJD2A-Tudor / H3K4me3 peptide binding | Lysine-specific demethylase 4A (Homo sapiens), O75164 | Potency, µM (top dose mostly 114 µM), without a hit: at the highest dose activity change, negative = inhibition, actives largely listed as inhibitors | actives 4.4% (n = 390,000); further: potency means the concentration at half of the fitted maximal effect; on the % scale 0 is the no-effect control and ±100 the full control effect; nearly all actives have a fitted effect of over 50% in size
# BAZ2B block: qHTS Assay for Inhibitors of BAZ2B | AlphaScreen BAZ2B-H3K14Ac peptide displacement | Potency, µM (doses to about 114 µM), without a hit: top-dose activity change, negative = inhibition, usual class: inhibitors | Bromodomain adjacent to zinc finger domain protein 2B (Homo sapiens), Q9UIF8 | actives 4.4% (n = 360,000); further: potency means the concentration at half of the fitted maximal effect; on the % scale 0 is the no-effect control and ±100 the full control effect; nearly all actives have a fitted effect of over 60% in size
#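 BAZ2B 50 nM plus b-H3(5-23)K14Ac 50 nM, PBS pH 7.4/0.01% Tween-20, 30 min RT; compound added (max 110 uM), 30 min RT; streptavidin donor/Ni-chelate acceptor beads 10 ug/mL final, 20 min dark; AlphaScreen read.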
# L3MBTL1 block: qHTS Assay for the Inhibitors of L3MBTL1; actives 0.66% (n = 230,000); Potency, µM (highest dose often 57.1 µM), for inactives: top-dose activity, negative = inhibition, usual class: inhibitors; Lethal(3)malignant brain tumor-like protein 1 (Homo sapiens), Q9Y468; AID 485360, 2010; AlphaScreen L3MBTL1–H3K9me1 peptide binding; further: potency means the concentration at half of the fitted maximal effect; on the % scale 0 is the no-effect control and ±100 the full control effect; nearly all actives have a fitted effect of over 60% in size
#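 Displacement of a biotinylated histone H3(1-15) peptide monomethylated at Lys9 (75 nM) from L3MBTL1 (50 nM) was measured by AlphaScreen after a 30 min room-temperature compound incubation; cefsulodin titration served as intraplate control.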
# JMJD2E inh: qHTS Assay for Inhibitors of Human Jumonji Domain Containing 2E (JMJD2E); JMJD2E catalytic domain, FDH-coupled NADH fluorescence (FDH is formaldehyde dehydrogenase); actives 1.6% (n = 230,000); Potency, µM (highest dose often 57.1 µM), without a hit: top-dose activity change, negative = inhibition, usual class: inhibitors; active means well fitted inhibition curve with a large enough effect, not every such curve was filed as active; inconclusive means small, poorly fitted or top-dose-only effect, or another doubt; inactive means no such curve, though single readings can be large or run the other way;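 further: potency means the concentration at half of the fitted maximal effect; 0% = wells with enzyme and -100% = buffer wells without enzyme; nearly all actives have a fitted effect of over 50% in size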
# An asterisk follows results filed as active; ? = inconclusive; nt = no result shown; ! = a repeat was not active; [ ] = dose if it differs, or a comment. Hits are enriched below; roughly 5.7% of the tested compounds scored in any of these assays. Unless noted, the call rests on the fitted dose curve; in most records, active means well fitted inhibition curve with a large enough effect; inconclusive means small, poorly fitted or top-dose-only effect; inactive means no such curve, though single readings can be large or run the other way.
SMILES,PI5P4K alpha inh,HP1b binding inh,JMJD2A Tudor inh,BAZ2B block,L3MBTL1 block,JMJD2E inh
CC1=C/C(=C\c2ccc(Br)o2)C(=O)O1,?,?,40µM*,32µM*,8.9µM*,?
Cc1c(C)n(CC(O)CSc2ccccc2)c2ccccc12 (centres undefined),28,nt,nt,nt,nt,nt
COc1cc2ncc(C(=O)c3ccccc3)c(N3CCN(Cc4ccccc4)CC3)c2cc1OC,5,?,22µM*,?,-17%,-15%
COc1ccc(C2CC(c3ccccc3)=NN2C(=O)CN2CCN(Cc3ccccc3)CC2)cc1 (centres undefined),-4,-31%,79µM*,35µM*,-16%,5%
Cc1ccccc1N(C)C1=N[S+](=O)([O-])c2ccccc21,nt,nt,-20%,nt,nt,nt
CC1(C)O[C@@H]2[C@H](O1)[C@@H](CO)O[C@H]2n1cnc2c(=O)[nH]cnc21,2,24%,-7%,5%,1%,nt
Cc1ccc(CN2C(=O)C(CC(C)C)Nc3ncnc(N4CCN(c5ccccn5)CC4)c32)cc1 (centres undefined),-21,19%,79µM*,?,-5%,nt
Cc1ccc(-c2nc(=Nc3ccccc3)sn2-c2ccccc2)cc1,nt,-30%[57 µM],-24%[57.1 µM],nt,nt,nt
C#CCOCCOCCOCCNc1nc(N2CCOCC2)nc(N2CCN(C(=O)CCCCCCCCCCNC(=O)[C@@H]([C@H](C)CC)n3cc(CCCCCN)nn3)CC2)n1,-6,7%,?,?,-4%,nt
CCCCn1c(N2CCC(Cc3ccccc3)CC2)nc2c1c(=O)[nH]c(=O)n2C,1,?,50µM*,?,-14%,0%
CO/N=C/c1ccc(Oc2ccc([N+](=O)[O-])cc2[N+](=O)[O-])c(OC)c1,11,?,?,?,-6%,-3%
Cc1ccc(-n2c(-c3ccncc3)n[nH]c2=S)cc1,1,5%,22µM*,-2%,nt,0%
CCN(c1ccccc1)S(=O)(=O)c1cccc(C(=O)NCC2(N(C)C)CCCCC2)c1,2,40%,6%,-4%,1%,nt
CN(CC(=O)OCC(=O)NCc1ccccc1)S(=O)(=O)c1ccc(Cl)cc1,5,25%,-12%,0%,2%,-1%
COCC(C)n1c(SCC(=O)c2cc(C)n(C)c2C)nc2ccccc2c1=O (centres undefined),-6,-28%,?,50µM*,-27%,-9%
COc1ccccc1N(CC(=O)Nc1ccc2c(c1)OCO2)S(=O)(=O)c1ccccc1,-1,-4%,?,56µM*,-4%,-8%
CCOC(=O)c1ccc(-n2c(C)ccc2C)cc1,0,40%,-6%,-4%,-1%,-17%
CCN1C(=O)N[C@@H](c2cccs2)C(C(=O)OC)=C1C,0,5%,-7%,nt,nt,-1%[11.4 µM]
COCCNc1nc2cc(-c3ccc(C)cc3)sc2c(=O)n1C,0,nt,nt,nt,nt,nt
Cc1cc(/C=N/NC(=O)c2cccc(N(C)C)c2)c(C)n1-c1cc(C(=O)O)cc(C(=O)O)c1,?,32µM*,40µM*,nt,nt,25µM*
CN1c2cccc3cccc(c23)N(C)C1(C)C,-2,?,?,50µM*,-29%,?
N#Cc1c(Cl)c(Cl)c2nnc(-c3ccc(Br)cc3)n2c1Cl,nt,nt,nt,56µM*,-1%,-12%
CCC(C)Oc1cc(-c2ccnc(Nc3cccc(Cl)c3)n2)ccn1 (centres undefined),15,59%,?,52%,nt,-14%
CN(C(=O)CSc1nnc(-c2ccccc2)o1)c1c(N)n(Cc2ccccc2)c(=O)[nH]c1=O,-4,28%,-5%,-23%,7%,6%
CN1CCN(CCC(=O)Nc2ccc(F)c(F)c2)CC1,nt,21%,-14%,?,nt,1%
SMILES,PI5P4K alpha inh,HP1b binding inh,JMJD2A Tudor inh,BAZ2B block,L3MBTL1 block,JMJD2E inh
O=C(NCCS(=O)(=O)N1CCN(c2ccccc2)CC1)C(c1ccccc1)c1ccccc1,nt,26%[57 µM],-9%,5%,nt,nt
Cc1ccc([C@H]2C[C@H](n3cc(-c4ccc(F)cc4)nn3)[C@@H](O)CN2CC2CCCCC2)cc1,5,nt,nt,nt,nt,nt
COC(=O)C1CCN(c2csc3ccc(C)cc3c2=O)CC1,nt,21%[57 µM],-29%,-15%,nt,nt
CCN1CCN(C(=O)NCc2ccccc2)CC1,12,?,1.6µM*,-3%,nt,?
CO[C@@H](CCOCc1ccccc1)C[C@H]1O[C@H](C(=O)OC(C)C)C=C[C@@H]1C,nt,nt,nt,nt,nt,3%
CC(C)NCCCCOc1cccc(Br)c1,-8,26%,35µM*,50µM*,-1%,?
CSc1nc2c(c(=O)[nH]1)CCCC2,-3,37%,5%,8%,nt,0%
CSc1nnc(-c2cccn(Cc3cccc(Cl)c3)c2=O)o1,-3,50%,2%,-7%,10%,?
CN(C)c1ccc(Nc2nc(N)c3ccccc3n2)cc1,?,32µM*,40µM*,14µM*,?,nt
Cc1cc(=O)n2nc(N3CCCC(C(=O)Nc4ccc(C)c(C)c4)C3)sc2n1 (centres undefined),2,36%,-14%,4%,14%,nt
CSc1ccc2c(c1)C(N1CCN(C)CC1)Cc1ccccc1S2 (centres undefined),26,-33%,63µM*,?,-27%,3%
CCCS(=O)(=O)N1CC(=O)N(c2cccc(Cl)c2)C(C)(C(=O)NC2CCCCC2)C1 (centres undefined),nt,15%,-10%,-1%,nt,nt
NC(=O)c1cc(S(=O)(=O)NCC2CCC(C(=O)Nc3cccc(Cl)c3)CC2)cs1 (centres undefined),nt,11%,-8%,-2%,nt,nt
CC1(OC(=O)c2ccc(Cl)nc2)C(=O)C=C2C=C3CCCN3C=C2C1=O (centres undefined),?,?,45µM*,?,nt,5.6µM*
O=C(O)C1OC(Oc2cc3oc(-c4ccccc4)cc(=O)c3c(O)c2O)C(O)C(O)C1O (centres undefined),-20,-1%,20µM*,-5%,?,2%
Cc1ccc(NC(=O)CN2C(=O)N/C(=C/c3ccccc3OCc3cccc(C(=O)O)c3)C2=O)cc1,-29,?,28µM*,18µM*,nt,nt
CCN(CC)c1ccc(NC(=O)CN2CCN(c3ccccc3F)CC2)cc1,1,50µM*,56µM*,40µM*,?,12%
COc1ccc(OC)c(NC(=O)CN(C)CC(=O)Nc2ccccc2Br)c1,3,-3%,8.9µM*,45µM*,0%,?
Cc1ccc(-n2c(C)cc(/C=C3/C(=N)N4C(c5ccccc5)=CSC4=NC3=O)c2C)cc1,-12,9%,-19%,1%,3%,-7%

# Screening data (PubChem)
